# Laboratory results from PubChem BioAssay (NCATS).
# “And” between values parts separate entries of the source, which are not always exact repeats. Equal values may be shown once. A number with no mark means an inactive call. Results filed as inconclusive are left out. Entries that show only a call come without a potency. The source made the active and inactive calls. Unless noted, calls follow the shape of the dose curve; as a rule, active = well fitted curve in the direction sought with a large enough effect; inconclusive = small, poorly fitted or top-dose-only effect, or another doubt; inactive = no such curve, though single readings can be large; an effect the other way counts as inactive or inconclusive.
# How the values were obtained:
# [1] = Cell Viability - HUV-EC-C (AID 542);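 also: cells exposed to compound for 40 hours; nearly all actives have a fitted effect of over 35% in size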
# Method in brief: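 Luminescent ATP read-out (CellTiter-Glo, 20 min room temperature) after 40 hr compound treatment of HUV-EC-C cells at 37 °C. Concentration-response data fitted with the standard Hill equation to give AC50; tamoxifen and doxorubicin served as positive controls.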
# [2] = Cellular Toxicity (caspase-3) Jurkat (AID 655); conditions: Jurkat caspase-3 activation, luminescence; caspase-3 activation: at 92.2 µM (top of the series), DMSO = 0%, tamoxifen = 100%;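 also: cells exposed to compound for 16 h at 37 °C before reading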
# Method in brief: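 Luminescent Caspase-Glo 3/7 read-out (20 min, room temperature) after 16 h compound treatment at 37 C of 5000 Jurkat cells per well. AC50 derived by Hill-equation fitting, scaled between DMSO basal and 100 uM tamoxifen stimulation.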
# [3] = MultiTox-Fluor Cytotoxicity Assay - LYMP1-001 - Live Cells (AID 947)
# [4] = Cell Viability - LYMP1-002 - Assay at 16 hr (AID 948)
# Method in brief: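 ATP luminescence (CellTiter-Glo) was measured after 16 hr compound exposure at 37 C of 2500 lymphoblastoid LYMP1-002 cells per well. Concentration-response curves were fitted with the Hill equation to give AC50.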
# [5] = MultiTox-Fluor Cytotoxicity Assay - LYMP1-003 - Dead Cells (AID 961); also: nearly all actives have a fitted effect of over 70% in size; also: potency is read from the fitted curve at half-maximal effect
# Method in brief: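 Acute toxicity is scored as increased dead-cell protease activity in human lymphoblastoid LYMP1-003 cells after 16 h compound exposure in complete culture medium. Activity is normalized to DMSO basal and 15 uM tetraoctylammonium bromide as full response.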
# [6] = Cell Viability - LYMP2-003 (AID 965);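 also: cells exposed to compounds for 24 h before reading; nearly all actives have a fitted effect of over 50% in size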; also: potency is read from the fitted curve at half-maximal effect
# Method in brief: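 CellTiter-Glo luminescence quantified ATP loss after 24 h compound treatment of LYMP2-003 lymphoblastoid cells at 37 C. Titration series were fitted with the standard Hill equation to give AC50.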
# [7] = Cell Viability - LYMP2-005 (AID 967); also: potency is read from the fitted curve at half-maximal effect
# Method in brief: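 LYMP2-005 human lymphoblastoid cells (2500/well) were treated with compounds for 24 h at 37 C. Intracellular ATP was then measured by CellTiter-Glo luminescence after 30 min at room temperature. AC50 values came from Hill-equation fits of qHTS concentration-response data.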
# [8] = Cell Viability - LYMP2-009 (AID 968); also: nearly all actives have a fitted effect of over 55% in size; also: potency is read from the fitted curve at half-maximal effect
# [9] = Cell Viability - LYMP2-011 (AID 969);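 also: cells exposed to compound for 24 hours; nearly all actives have a fitted effect of over 60% in size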; also: potency is read from the fitted curve at half-maximal effect
# Method in brief: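 Luminescent ATP read-out (CellTiter-Glo, 30 min RT) after 24 hr compound exposure at 37 C in human lymphoblastoid cells, 2500 cells/well. Decreasing ATP indicates cytotoxicity; AC50 from standard Hill fit.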
# [10] = Cell Viability - LYMP2-002 (AID 977); also: potency is read from the fitted curve at half-maximal effect
# Method in brief: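 Human lymphoblastoid cells, 2500/well, complete medium; 5 h 37 C settle; compound 24 h 37 C; CellTiter-Glo, 30 min RT; luminescence. Decrease in ATP = cytotoxicity; AC50 via Hill equation.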
# [11] = Cell Viability - LYMP2-008 (AID 980); also: nearly all actives have a fitted effect of over 60% in size; also: potency is read from the fitted curve at half-maximal effect
# Method in brief: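 Luminescent ATP read-out (CellTiter-Glo, 30 min RT) after 24 hr compound exposure at 37 C of human lymphoblastoid cells in complete medium. Decrease in ATP taken as cytotoxicity; AC50 derived by standard Hill fit of qHTS concentration-response data.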
# [12] = Cell Viability - LYMP2-026 (AID 989); also: nearly all actives have a fitted effect of over 50% in size; also: potency is read from the fitted curve at half-maximal effect
# Method in brief: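 qHTS cytotoxicity: 2500 cells/well, 5 hr 37 C, compound 24 hr 37 C, CellTiter-Glo 30 min RT, luminescence. Tetraoctylammonium bromide positive control. AC50 via standard Hill fit.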
# [13] = molecular target: Tumor necrosis factor (Homo sapiens) (UniProt P01375); assay: qHTS assay to identify small molecules that stimulate Tumor Necrosis Factor-alpha (TNF-alpha) secretion (AID 651757; active = well fitted curve in the direction sought with a large enough effect in the signal ratio; the % refers to the signal ratio)
# Method in brief: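 THP-1 cells, 3000/well; compound 17 hrs, 37 C; add cryptate/XL665 anti-TNF-alpha antibody pair; 3 hr RT; TR-FRET (HTRF) read of secreted TNF-alpha. Quantitative HTS format.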
# [14] = qHTS assay for small molecule agonists of the antioxidant response element (ARE) signaling pathway measured by Nrf2-dependant transcriptional activity (AID 720636; active = well fitted curve in the direction sought with a large enough effect in the repeat runs; an effect the other way counts as inactive or inconclusive)
# Method in brief: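 Nrf2-dependent transcription read as ONE-Glo luciferase signal from ARE-luc HepG2 reporter cells after 16 hr compound treatment at 37 C, 5% CO2, in assay medium with 1% dialyzed FBS.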
# [15] = molecular target: Nuclear receptor subfamily 1 group I member 2 (Rattus norvegicus) (UniProt Q9R1A7); assay: qHTS assay for small molecule activators of the rat pregnane X receptor (rPXR) signaling pathway (AID 651751; call rule not given here); conditions: rPXR reporter cells, luciferase (One-Glo), 24 h
# [16] = qHTS assay for small molecule activators of the human pregnane X receptor (PXR) signaling pathway (AID 720659; call rule not given here)
# [17] = Cell Viability - Jurkat (AID 426;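 active = dose-dependent loss of cell ATP signal giving a full or clear fitted curve, ranked by lower potency value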;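 also: potency is read from the fitted curve at half-maximal effect; cells exposed to compound for 40 hours at 37 °C before ATP read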); conditions: qHTS
# Method in brief: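 Luminescent ATP read-out (CellTiter-Glo, 20 min at room temperature) after 40 hr compound exposure at 37 °C of Jurkat E6-1 cells, 5000/well. Decreased ATP taken as cytotoxicity; AC50 from standard Hill equation.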
# [18] = MultiTox-Fluor Cytotoxicity Assay - LYMP1-001 - Dead Cells (AID 946)
# Method in brief: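 In this qHTS, 15 uM tetraoctylammonium bromide defined 100% and DMSO defined basal activity. Lymphoblastoid cells (LYMP1-001, 2500 per well) received compound for 16 hr at 37 C before a fluorogenic dead-cell substrate readout at 485/520 nm.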
# [19] = Cell Viability - LYMP2-013 (AID 970); also: nearly all actives have a fitted effect of over 55% in size; also: potency is read from the fitted curve at half-maximal effect
# Method in brief: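 CellTiter-Glo luminescence (cellular ATP) read after 30 min at RT. Cells: human lymphoblastoid line, 2500/well, 24 hr compound exposure at 37 C. Tetraoctylammonium bromide positive control; AC50 via standard Hill fit of qHTS titrations.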
# [20] = Cell Viability - LYMP2-024 (AID 988); also: nearly all actives have a fitted effect of over 60% in size; also: potency is read from the fitted curve at half-maximal effect
# Method in brief: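 ATP-based luminescence (CellTiter-Glo, 30 min RT) after 24 h compound exposure at 37 C of 2500 lymphoblastoid cells/well; decrease in ATP taken as cytotoxicity. qHTS concentration-response fitted to standard Hill equation for AC50.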
# Sequence of Tumor necrosis factor (Homo sapiens) (P01375 whole entry, looked up): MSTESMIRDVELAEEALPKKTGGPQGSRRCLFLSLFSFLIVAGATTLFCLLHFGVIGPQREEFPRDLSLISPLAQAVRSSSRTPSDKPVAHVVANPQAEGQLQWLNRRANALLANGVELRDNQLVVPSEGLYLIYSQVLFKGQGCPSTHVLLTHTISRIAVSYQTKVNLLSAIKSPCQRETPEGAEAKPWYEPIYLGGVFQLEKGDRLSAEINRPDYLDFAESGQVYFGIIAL
# Sequence of Nuclear receptor subfamily 1 group I member 2 (Rattus norvegicus) (Q9R1A7 whole entry, looked up): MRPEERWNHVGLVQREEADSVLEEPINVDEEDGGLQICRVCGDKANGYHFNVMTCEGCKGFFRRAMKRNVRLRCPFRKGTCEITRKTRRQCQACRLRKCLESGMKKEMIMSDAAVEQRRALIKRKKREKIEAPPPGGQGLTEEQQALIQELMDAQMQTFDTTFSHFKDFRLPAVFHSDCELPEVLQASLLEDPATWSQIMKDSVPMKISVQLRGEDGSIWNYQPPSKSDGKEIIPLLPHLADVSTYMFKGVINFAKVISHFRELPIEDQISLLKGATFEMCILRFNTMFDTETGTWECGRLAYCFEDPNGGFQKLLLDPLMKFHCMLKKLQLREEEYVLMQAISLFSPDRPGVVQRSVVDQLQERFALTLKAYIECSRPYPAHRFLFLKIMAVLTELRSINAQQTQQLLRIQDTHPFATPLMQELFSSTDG
Compound,Potency [1],caspase-3 activation [2],outcome [3],outcome [4],Potency [5],Potency [6],Potency [7],Potency [8],Potency [9],Potency [10],Potency [11],Potency [12],outcome [13],Potency [14],max response [15],outcome [16],Potency [17],outcome [18],Potency [19],Potency [20]
C(CCOCC1CO1)COCC1CO1 (centres undefined),inactive,15.1%,inactive,inactive,inactive,inactive,inactive,inactive,inactive,inactive,inactive,inactive,inactive,inactive,2.78%,inactive,–,–,–,–
O=[N+]([O-])/C=C/c1ccccc1,–,–,–,inactive,50.1 µM (active),–,inactive,50.1 µM (active),50.1 µM (active),39.8 µM (active),–,–,inactive,inactive,–,–,9.79 µM (active),inactive,50.1 µM (active),39.8 µM (active)
N#CC(Cl)(Cl)Cl,inactive,–,inactive,inactive,inactive,inactive,inactive,inactive,inactive,inactive,inactive,inactive,inactive,inactive,3.31%,inactive,–,inactive,inactive,inactive
CC(C)(C)OOC(=O)c1ccccc1,inactive,6.04%,–,inactive,inactive,inactive,–,inactive,inactive,inactive,inactive,–,–,inactive,2.87% and -0.927%,inactive,–,–,inactive,inactive
COC(C)(C)C,inactive,–,inactive,inactive,inactive,inactive,inactive,inactive,–,–,inactive,inactive,inactive,inactive,3.77%,inactive,–,inactive,inactive,inactive
Cc1cc(Cl)ccc1O,inactive,4.09%,inactive,inactive,inactive,–,inactive,inactive,inactive,inactive,inactive,inactive,inactive,–,-0.864%,inactive,> 92 µM,–,inactive,inactive
Nc1c(Br)cc([N+](=O)[O-])cc1[N+](=O)[O-],–,–,–,inactive,inactive,inactive,inactive,–,inactive,inactive,–,inactive,–,–,14.9%,inactive,–,inactive,–,–
CCCC[N+](=O)[O-],–,102% (active),–,inactive,inactive,inactive,inactive,inactive,inactive,–,inactive,–,inactive,inactive,1.76%,inactive,–,inactive,inactive,inactive
COP(=S)(OC)SCn1nnc2ccccc2c1=O,inactive,-1.97%,–,inactive,–,–,inactive,inactive,inactive,inactive,inactive,inactive,inactive,inactive,0.903% and 4.17%,–,> 92 µM,inactive,inactive,–
Cc1cc(N=Nc2ccccc2C)ccc1N,inactive,2.76%,inactive,inactive,inactive,inactive,inactive,–,inactive,inactive,inactive,inactive,–,–,–,–,–,inactive,inactive,inactive
Cc1cc(C)cc(OP(=O)(Oc2cc(C)cc(C)c2)Oc2cc(C)cc(C)c2)c1,inactive,0.111%,inactive,inactive,–,inactive,inactive,inactive,inactive,inactive,inactive,inactive,–,inactive,–,–,–,–,–,–
Clc1cccc(Cl)c1,inactive,-0.0419%,inactive,inactive,inactive,inactive,–,–,inactive,inactive,inactive,inactive,–,inactive,1.78%,inactive,> 92 µM,inactive,inactive,inactive
Oc1c(Cl)c(Cl)cc(Cl)c1Cl,inactive,83.2% (active),–,–,inactive,inactive,inactive,inactive,inactive,inactive,inactive,inactive,inactive,–,-8.76%,inactive,49.1 µM (active),inactive,inactive,inactive
Nc1ccc(Cc2ccc(N)c(Cl)c2)cc1Cl,–,–,inactive,inactive,–,inactive,inactive,inactive,–,inactive,inactive,–,inactive,inactive,–,–,–,inactive,inactive,inactive
Brc1ccc(Oc2ccc(Br)cc2Br)c(Br)c1,–,–,–,inactive,inactive,inactive,inactive,inactive,inactive,inactive,inactive,inactive,inactive,–,–,–,–,inactive,inactive,–
Cc1ccc(OP(=O)(Oc2ccc(C)cc2)Oc2ccc(C)cc2)cc1,inactive,1.7%,inactive,inactive,inactive,inactive,inactive,inactive,inactive,inactive,–,inactive,–,inactive,–,–,–,inactive,–,–
O=[N+]([O-])c1ccc(O)c([N+](=O)[O-])c1,inactive,–,–,inactive,inactive,inactive,inactive,inactive,–,inactive,inactive,inactive,inactive,inactive,–,inactive,–,inactive,–,–
Oc1cc(Cl)c(Cl)c(Cl)c1,–,14.2%,–,–,inactive,–,inactive,–,–,–,–,–,inactive,inactive,-2.97%,inactive,–,inactive,–,–
CN(C)c1ccc(N=Nc2ccccc2)cc1,inactive,-9.1%,inactive,inactive,inactive,–,–,–,–,–,inactive,inactive,–,–,–,–,–,inactive,inactive,–
[C-]1=CC=CC1.[C-]1=CC=CC1.[Cl-].[Cl-].[Ti+4],inactive,–,–,–,inactive,–,–,–,–,–,–,–,inactive,–,–,–,55.7 µM (active),inactive,–,–
BrCC(Br)(Br)Br,inactive,–,inactive,inactive,–,–,–,31.6 µM (active),39.8 µM (active),–,39.8 µM (active),–,inactive,inactive,-4.89%,inactive,–,inactive,25.1 µM (active),12.6 µM (active)
Clc1ccc(C(c2ccccc2Cl)C(Cl)(Cl)Cl)cc1 (centres undefined),inactive,–,inactive,inactive,inactive,inactive,inactive,–,inactive,–,inactive,inactive,inactive,inactive,–,–,–,inactive,–,inactive
Oc1cc(Cl)c(Cl)c(Cl)c1Cl,–,80.5% (active),inactive,–,inactive,inactive,inactive,–,–,–,inactive,inactive,–,–,-6.73%,inactive,54.1 µM (active),–,–,inactive
O=[N+]([O-])c1cccc(CCl)c1,–,–,inactive,inactive,inactive,inactive,–,–,–,inactive,–,inactive,–,–,-4.81%,inactive,–,inactive,inactive,–
N#C/C=C/C#N,–,-8.24%,inactive,–,–,20 µM (active),25.1 µM (active),31.6 µM (active),39.8 µM (active),–,39.8 µM (active),39.8 µM (active),inactive,–,-4.77%,inactive,20.8 µM (active),inactive,39.8 µM (active),–
Nc1ccc(-c2ccc(N)c(Cl)c2)cc1Cl,–,–,inactive,–,–,inactive,inactive,inactive,inactive,–,–,–,–,–,–,–,19 µM (active),–,inactive,inactive
